From paper PMC7862700, “An all-to-all approach to the identification of sequence-specific readers for epigenetic DNA modifications on cytosine” come the findings set out here.

Common to all, as to experiment: DAPPL (digital affinity profiling via proximity ligation, sequencing); 10 mM Tris-HCl pH 7.5, 50 mM NaCl, 1 mM DTT, 4% glycerol, room temperature, 30 min; GST-TFs on glutathione beads, 16-mer random dsDNA library, 0.1% formaldehyde crosslink after washing; high values mean tight binding
One test addresses T1, FEV (Homo sapiens, UniProt Q99581 1-238).
T1 sequence: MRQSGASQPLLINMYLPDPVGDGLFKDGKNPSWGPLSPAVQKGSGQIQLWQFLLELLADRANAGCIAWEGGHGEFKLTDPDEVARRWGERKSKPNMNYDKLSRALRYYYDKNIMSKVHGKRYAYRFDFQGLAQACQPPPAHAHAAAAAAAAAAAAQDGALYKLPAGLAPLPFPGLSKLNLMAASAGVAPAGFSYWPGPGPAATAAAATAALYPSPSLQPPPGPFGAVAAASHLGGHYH
The note with it: protein: recombinant; tags: N-terminal GST; dsDNA, one strand shown. In a few lines:
(§1)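 Human transcription factors carrying a GST fusion were produced in yeast, bound to glutathione beads, tagged with DNA barcodes and pooled together with a tag-only sample. Each pool was held with 200 nmole of a random double-stranded 16-mer DNA library in Tris/NaCl/DTT/glycerol buffer for 30 min at room temperature, then washed, crosslinked in 0.1% formaldehyde, proximity-ligated with BsaI/T4 ligase (1 h, 37 °C), PCR-amplified and sequenced on an Illumina NextSeq500. Binding signal is the read frequency of each hexamer for a given factor divided by its frequency in the tag-only sample.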

The next test deals with ETV5 (Homo sapiens, UniProt P41161 1-510). The note with it: protein: recombinant; tags: N-terminal GST; dsDNA, one strand shown. The essentials:
as §1

For a further test, the target named is HSF1 (Homo sapiens, UniProt Q00613 1-529). The note with it: protein: recombinant; tags: N-terminal GST; chain copies: 3; dsDNA, one strand shown. In a few lines:
as §1

Another test concerns the target T2, SPIC (Homo sapiens, UniProt Q8N5J4 1-248).
T2 sequence: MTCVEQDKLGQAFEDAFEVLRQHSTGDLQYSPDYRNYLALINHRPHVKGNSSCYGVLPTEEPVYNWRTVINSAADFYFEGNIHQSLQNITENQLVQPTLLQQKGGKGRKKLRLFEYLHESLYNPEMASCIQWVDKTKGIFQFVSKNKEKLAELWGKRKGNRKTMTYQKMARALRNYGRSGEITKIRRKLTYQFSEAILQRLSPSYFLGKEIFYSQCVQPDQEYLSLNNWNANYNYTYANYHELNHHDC
The note with it: protein: recombinant; tags: N-terminal GST; dsDNA, one strand shown. In a few lines:
as §1

The target of the next test is ELF4 (Homo sapiens, UniProt Q99607 1-663). The conditions noted are these: protein: recombinant; tags: N-terminal GST; dsDNA, one strand shown. The essentials: as §1
ELF4, sequence (Q99607 whole entry): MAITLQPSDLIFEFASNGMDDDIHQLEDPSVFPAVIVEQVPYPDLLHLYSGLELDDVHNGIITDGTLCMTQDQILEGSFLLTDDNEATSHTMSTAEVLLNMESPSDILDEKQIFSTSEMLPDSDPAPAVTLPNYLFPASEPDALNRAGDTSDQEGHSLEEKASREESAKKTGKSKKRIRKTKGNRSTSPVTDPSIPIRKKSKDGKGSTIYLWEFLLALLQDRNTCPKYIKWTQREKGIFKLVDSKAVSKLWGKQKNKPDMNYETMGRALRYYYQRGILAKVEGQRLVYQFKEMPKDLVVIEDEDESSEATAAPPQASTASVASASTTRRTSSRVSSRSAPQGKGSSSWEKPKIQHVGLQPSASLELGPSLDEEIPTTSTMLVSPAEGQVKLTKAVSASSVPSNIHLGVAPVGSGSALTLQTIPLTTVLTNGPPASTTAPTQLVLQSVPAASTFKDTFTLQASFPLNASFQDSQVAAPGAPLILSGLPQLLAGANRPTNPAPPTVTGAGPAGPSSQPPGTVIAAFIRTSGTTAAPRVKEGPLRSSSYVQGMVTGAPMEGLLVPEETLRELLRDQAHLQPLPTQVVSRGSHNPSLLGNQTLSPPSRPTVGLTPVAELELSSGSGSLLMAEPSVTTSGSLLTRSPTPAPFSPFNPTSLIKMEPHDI
Another test has as its target T3, ELK4 (Homo sapiens, UniProt P28324-2 1-405).
T3 sequence: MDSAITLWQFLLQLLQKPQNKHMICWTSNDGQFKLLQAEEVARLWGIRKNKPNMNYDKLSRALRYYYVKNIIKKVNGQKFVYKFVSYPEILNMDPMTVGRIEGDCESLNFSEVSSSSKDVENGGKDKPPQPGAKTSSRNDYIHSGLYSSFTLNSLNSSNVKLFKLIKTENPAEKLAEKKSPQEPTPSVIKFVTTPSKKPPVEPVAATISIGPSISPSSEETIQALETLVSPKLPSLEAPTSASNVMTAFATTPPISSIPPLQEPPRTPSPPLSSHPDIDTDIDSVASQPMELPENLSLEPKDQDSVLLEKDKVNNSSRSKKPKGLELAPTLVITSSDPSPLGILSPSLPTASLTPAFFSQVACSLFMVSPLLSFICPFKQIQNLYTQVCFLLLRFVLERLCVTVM
The conditions noted are these: protein: recombinant; tags: N-terminal GST; dsDNA, one strand shown. The essentials: as §1

The target in another test is T4, ETV2 (Homo sapiens, UniProt O00321 1-342).
T4 sequence: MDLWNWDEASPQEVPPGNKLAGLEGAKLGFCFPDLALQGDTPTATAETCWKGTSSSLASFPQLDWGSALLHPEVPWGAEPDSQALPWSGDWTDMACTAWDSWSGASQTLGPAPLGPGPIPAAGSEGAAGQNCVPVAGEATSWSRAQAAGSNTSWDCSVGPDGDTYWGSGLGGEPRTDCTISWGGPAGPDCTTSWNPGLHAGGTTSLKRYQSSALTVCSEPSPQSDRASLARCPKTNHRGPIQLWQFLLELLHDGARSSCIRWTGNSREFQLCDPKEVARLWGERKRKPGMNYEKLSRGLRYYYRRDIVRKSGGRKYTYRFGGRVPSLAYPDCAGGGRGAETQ
The conditions noted are these: protein: recombinant; tags: N-terminal GST; dsDNA, one strand shown. In a few lines:
as §1

For another test, the target named is T5, ELF3 (Homo sapiens, UniProt P78545 1-371).
T5 sequence: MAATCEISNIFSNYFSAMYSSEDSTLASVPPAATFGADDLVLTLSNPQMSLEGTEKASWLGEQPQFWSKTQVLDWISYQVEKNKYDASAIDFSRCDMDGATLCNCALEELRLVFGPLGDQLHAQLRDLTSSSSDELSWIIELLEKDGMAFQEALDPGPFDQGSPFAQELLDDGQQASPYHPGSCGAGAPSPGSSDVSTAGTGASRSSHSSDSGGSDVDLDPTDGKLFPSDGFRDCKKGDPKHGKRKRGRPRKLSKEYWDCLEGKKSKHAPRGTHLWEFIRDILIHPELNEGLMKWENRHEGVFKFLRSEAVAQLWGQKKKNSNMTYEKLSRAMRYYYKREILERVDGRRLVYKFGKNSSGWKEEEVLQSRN
The conditions noted are these: protein: recombinant; tags: N-terminal GST; dsDNA, one strand shown. The essentials:
as §1

A further test concerns the target CRX (Homo sapiens, UniProt O43186 1-299). The note with it: protein: recombinant; tags: N-terminal GST; dsDNA, one strand shown. The essentials: as §1
The target in the next test is ETV1 (Homo sapiens, UniProt P50549 1-477). The conditions noted are these: protein: recombinant; tags: N-terminal GST; dsDNA, one strand shown. The essentials: as §1
ETV1, sequence (P50549 whole entry): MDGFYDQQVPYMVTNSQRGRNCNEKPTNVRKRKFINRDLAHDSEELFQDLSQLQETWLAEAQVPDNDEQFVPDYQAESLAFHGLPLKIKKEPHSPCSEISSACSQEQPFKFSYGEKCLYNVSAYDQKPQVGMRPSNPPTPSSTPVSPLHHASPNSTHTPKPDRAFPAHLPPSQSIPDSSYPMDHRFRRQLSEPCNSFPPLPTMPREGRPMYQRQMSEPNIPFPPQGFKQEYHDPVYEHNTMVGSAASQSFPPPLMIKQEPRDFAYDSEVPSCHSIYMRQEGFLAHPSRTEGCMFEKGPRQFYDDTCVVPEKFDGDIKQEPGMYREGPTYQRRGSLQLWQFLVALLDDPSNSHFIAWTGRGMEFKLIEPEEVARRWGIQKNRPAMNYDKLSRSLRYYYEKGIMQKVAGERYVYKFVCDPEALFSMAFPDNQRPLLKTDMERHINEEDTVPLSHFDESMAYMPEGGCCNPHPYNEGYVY
The target of a further test is T6, ERF (Homo sapiens, UniProt P50548 1-548).
T6 sequence: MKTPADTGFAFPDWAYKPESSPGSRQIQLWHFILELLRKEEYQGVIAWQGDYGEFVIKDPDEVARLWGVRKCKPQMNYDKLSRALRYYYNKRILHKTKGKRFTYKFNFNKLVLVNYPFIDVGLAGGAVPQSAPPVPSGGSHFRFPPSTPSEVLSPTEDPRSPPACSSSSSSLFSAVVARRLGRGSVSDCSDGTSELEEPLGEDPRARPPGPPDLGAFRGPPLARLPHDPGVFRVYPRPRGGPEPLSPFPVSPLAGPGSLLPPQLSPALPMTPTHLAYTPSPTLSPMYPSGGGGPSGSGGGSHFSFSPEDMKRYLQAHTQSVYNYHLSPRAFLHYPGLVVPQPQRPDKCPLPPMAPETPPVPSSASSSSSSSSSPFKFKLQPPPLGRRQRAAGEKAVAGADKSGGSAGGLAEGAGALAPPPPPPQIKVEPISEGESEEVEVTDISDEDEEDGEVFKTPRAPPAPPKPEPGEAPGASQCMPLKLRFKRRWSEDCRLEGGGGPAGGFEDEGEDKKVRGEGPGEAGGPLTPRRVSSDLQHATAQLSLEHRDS
The conditions noted are these: protein: recombinant; tags: N-terminal GST; dsDNA, one strand shown. The essentials:
as §1

The next test has as its target T7, ETV3L (Homo sapiens, UniProt Q6ZN32 1-361).
T7 sequence: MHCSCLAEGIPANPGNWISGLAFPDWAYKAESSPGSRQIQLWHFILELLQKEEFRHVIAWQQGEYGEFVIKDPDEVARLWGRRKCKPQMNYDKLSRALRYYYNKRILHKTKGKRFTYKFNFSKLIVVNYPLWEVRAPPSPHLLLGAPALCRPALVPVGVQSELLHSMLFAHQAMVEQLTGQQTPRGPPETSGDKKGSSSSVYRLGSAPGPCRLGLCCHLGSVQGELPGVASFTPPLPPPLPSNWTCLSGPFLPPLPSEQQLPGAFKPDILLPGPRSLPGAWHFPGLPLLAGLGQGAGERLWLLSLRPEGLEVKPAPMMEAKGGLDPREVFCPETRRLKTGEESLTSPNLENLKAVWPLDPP
The conditions noted are these: protein: recombinant; tags: N-terminal GST; dsDNA, one strand shown. In a few lines:
as §1

A further test deals with T8, ETS2 (Homo sapiens, UniProt P15036 1-469).
T8 sequence: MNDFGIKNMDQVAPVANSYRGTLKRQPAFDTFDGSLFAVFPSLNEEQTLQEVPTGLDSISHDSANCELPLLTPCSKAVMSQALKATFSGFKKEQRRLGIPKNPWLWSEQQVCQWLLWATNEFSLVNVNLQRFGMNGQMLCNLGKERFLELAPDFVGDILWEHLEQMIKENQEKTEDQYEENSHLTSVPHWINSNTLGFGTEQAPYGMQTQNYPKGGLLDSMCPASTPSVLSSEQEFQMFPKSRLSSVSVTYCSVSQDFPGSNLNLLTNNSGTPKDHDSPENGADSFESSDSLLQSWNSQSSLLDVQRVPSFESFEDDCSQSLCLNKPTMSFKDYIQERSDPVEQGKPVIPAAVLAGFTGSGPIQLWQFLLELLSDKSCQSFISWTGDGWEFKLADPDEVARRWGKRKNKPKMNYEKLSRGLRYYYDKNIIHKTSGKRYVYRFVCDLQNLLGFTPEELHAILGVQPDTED
The conditions noted are these: protein: recombinant; tags: N-terminal GST; dsDNA, one strand shown. In a few lines: as §1

The next test concerns the target T9, SPDEF (Homo sapiens, UniProt O95238 1-335).
T9 sequence: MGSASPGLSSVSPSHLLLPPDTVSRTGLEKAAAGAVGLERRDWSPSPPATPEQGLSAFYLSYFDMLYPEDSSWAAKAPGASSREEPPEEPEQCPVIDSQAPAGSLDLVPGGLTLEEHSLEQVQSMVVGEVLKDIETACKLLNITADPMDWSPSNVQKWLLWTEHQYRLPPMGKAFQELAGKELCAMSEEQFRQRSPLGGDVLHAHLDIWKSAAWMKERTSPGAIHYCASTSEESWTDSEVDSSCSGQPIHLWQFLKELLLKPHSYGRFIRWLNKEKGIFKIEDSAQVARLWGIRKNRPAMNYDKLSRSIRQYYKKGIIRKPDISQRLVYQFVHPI
The conditions noted are these: protein: recombinant; tags: N-terminal GST; dsDNA, one strand shown. In a few lines: as §1

The next test concerns the target T10, ETV7 (Homo sapiens, UniProt Q9Y603 1-341).
T10 sequence: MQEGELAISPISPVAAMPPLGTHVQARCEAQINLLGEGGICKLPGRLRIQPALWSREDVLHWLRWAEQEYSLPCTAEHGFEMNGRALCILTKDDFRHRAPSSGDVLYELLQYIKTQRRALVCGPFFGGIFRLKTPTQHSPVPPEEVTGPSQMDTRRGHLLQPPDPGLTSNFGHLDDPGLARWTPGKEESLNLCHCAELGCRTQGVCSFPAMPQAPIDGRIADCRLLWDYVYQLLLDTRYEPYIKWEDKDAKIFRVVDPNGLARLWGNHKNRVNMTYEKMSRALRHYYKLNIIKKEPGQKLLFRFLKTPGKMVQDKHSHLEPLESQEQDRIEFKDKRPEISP
The note with it: protein: recombinant; tags: N-terminal GST; dsDNA, one strand shown. In a few lines:
as §1

The target in the next test is T11, ELF5 (Homo sapiens, UniProt Q9UKW6-2 1-255).
T11 sequence: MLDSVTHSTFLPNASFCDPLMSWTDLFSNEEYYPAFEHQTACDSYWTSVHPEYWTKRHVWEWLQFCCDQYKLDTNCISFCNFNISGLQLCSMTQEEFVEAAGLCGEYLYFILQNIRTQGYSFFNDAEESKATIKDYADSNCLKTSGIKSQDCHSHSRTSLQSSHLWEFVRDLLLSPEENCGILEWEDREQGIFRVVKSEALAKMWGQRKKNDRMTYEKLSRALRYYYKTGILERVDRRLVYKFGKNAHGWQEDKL
The conditions noted are these: protein: recombinant; tags: N-terminal GST; dsDNA, one strand shown. The essentials:
as §1

Another test addresses T12, ETV3 (Homo sapiens, UniProt P41162-2 1-143).
T12 sequence: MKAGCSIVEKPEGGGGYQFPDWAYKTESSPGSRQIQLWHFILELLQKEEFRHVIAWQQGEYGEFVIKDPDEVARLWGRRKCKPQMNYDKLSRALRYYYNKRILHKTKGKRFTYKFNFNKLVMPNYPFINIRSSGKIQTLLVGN
The note with it: protein: recombinant; tags: N-terminal GST; dsDNA, one strand shown. The essentials:
as §1

A further test concerns the target ETV6 (Homo sapiens, UniProt P41212 1-452). The conditions noted are these: protein: recombinant; tags: N-terminal GST; dsDNA, one strand shown. In a few lines:
as §1

ETV5, sequence (P41161 whole entry): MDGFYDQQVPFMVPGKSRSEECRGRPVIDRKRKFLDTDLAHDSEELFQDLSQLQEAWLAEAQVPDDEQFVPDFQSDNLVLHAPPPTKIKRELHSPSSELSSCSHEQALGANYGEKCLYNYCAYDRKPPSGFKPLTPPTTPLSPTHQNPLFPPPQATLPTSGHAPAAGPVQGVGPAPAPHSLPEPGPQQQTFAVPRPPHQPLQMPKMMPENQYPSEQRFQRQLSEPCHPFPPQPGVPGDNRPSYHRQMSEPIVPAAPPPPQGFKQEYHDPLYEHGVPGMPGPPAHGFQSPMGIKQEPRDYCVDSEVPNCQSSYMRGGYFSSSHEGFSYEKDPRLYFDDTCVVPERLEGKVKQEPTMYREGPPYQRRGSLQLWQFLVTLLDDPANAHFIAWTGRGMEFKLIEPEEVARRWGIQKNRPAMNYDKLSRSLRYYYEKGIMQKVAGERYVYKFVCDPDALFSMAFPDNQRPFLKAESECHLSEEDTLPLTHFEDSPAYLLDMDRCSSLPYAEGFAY
CRX, sequence (O43186 whole entry): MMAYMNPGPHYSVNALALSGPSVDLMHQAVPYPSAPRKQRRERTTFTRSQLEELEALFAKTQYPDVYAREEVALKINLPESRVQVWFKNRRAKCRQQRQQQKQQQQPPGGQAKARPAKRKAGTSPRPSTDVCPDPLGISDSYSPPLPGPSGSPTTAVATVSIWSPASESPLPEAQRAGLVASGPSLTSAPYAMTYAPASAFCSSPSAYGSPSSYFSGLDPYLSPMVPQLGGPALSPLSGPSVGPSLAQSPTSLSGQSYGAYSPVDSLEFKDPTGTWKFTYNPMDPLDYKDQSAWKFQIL
HSF1, sequence (Q00613 whole entry): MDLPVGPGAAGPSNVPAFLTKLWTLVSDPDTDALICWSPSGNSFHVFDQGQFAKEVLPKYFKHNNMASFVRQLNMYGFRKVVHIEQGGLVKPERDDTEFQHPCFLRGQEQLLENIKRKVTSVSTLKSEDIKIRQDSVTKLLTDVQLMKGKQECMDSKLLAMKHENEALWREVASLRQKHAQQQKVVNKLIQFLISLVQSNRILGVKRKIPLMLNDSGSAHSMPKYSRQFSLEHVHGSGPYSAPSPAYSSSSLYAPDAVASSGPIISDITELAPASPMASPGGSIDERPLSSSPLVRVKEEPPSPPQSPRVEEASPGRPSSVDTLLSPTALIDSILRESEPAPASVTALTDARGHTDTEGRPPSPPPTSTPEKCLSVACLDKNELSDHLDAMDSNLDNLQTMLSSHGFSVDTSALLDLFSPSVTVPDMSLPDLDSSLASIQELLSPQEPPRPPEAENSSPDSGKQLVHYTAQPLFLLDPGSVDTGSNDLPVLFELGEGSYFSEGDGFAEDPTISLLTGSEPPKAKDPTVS
ETV6, sequence (P41212 whole entry): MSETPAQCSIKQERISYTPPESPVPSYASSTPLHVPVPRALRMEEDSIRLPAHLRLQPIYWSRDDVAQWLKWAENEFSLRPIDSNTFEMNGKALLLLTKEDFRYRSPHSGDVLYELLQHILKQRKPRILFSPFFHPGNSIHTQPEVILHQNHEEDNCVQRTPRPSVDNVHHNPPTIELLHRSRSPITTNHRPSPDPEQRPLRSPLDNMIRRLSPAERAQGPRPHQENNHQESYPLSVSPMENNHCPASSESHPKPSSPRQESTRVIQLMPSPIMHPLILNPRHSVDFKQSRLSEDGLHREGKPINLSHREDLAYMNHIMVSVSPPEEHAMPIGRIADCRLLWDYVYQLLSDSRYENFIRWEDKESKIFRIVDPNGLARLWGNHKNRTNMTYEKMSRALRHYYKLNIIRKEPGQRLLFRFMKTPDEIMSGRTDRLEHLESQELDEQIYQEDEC

On to CTGCTT, for which the binding signal is 1.8 fold enrichment (6-mer frequency, TF over GST control) with FEV; 1.66 fold enrichment (6-mer frequency, TF over GST control) with ETV5; 1.53 fold enrichment (6-mer frequency, TF over GST control) with HSF1; 1.8 fold enrichment (6-mer frequency, TF over GST control) with SPIC; 1.68 fold enrichment (6-mer frequency, TF over GST control) with ELF4; 1.88 fold enrichment (6-mer frequency, TF over GST control) in the test with ELK4. In addition, the binding signal with ETV2 was 1.93 fold enrichment (6-mer frequency, TF over GST control); in the test with ELF3, 1.28 fold enrichment (6-mer frequency, TF over GST control); with CRX, 1.69 fold enrichment (6-mer frequency, TF over GST control); with ETV1 it was 1.73 fold enrichment (6-mer frequency, TF over GST control); with ERF, 1.67 fold enrichment (6-mer frequency, TF over GST control); with ETV3L it was 1.7 fold enrichment (6-mer frequency, TF over GST control). For the same sequence, the binding signal was 1.63 fold enrichment (6-mer frequency, TF over GST control) with ETS2; 1.67 fold enrichment (6-mer frequency, TF over GST control) with SPDEF; 1.57 fold enrichment (6-mer frequency, TF over GST control) with ETV7; 1.64 fold enrichment (6-mer frequency, TF over GST control) with ELF5; 1.75 fold enrichment (6-mer frequency, TF over GST control) in the test with ETV3; 1.71 fold enrichment (6-mer frequency, TF over GST control) in the test with ETV6.
